Compound activity deposited in PubChem BioAssay by National Center for Advancing Translational Sciences (NCATS).
TDP1 cell CPT = qHTS for Inhibitors of human tyrosyl-DNA phosphodiesterase 1 (TDP1): qHTS in cells in presence of CPT; chicken DT40 Tdp1-/-;hTDP1 cells + 20 nM CPT, ATP luminescence, 48 h; Potency, µM (highest dose often 46.2 µM), without a hit: at the top dose activity change, negative = growth inhibition, hits mostly inhibitors; hit rate 12% among 420,000; note: nearly all actives have a fitted effect of over 55% in size
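Cell growth measured by CellTiter-Glo luminescence after a minimum 48 h, 37 C compound exposure with 20 nM CPT in Tdp1-knockout DT40 cells stably expressing hTDP1, seeded 400/well; qHTS titration format.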
TDP1 cell noCPT = qHTS for Inhibitors of human tyrosyl-DNA phosphodiesterase 1 (TDP1): qHTS in cells in absence of CPT | Potency, µM (doses to about 46.2 µM), for the others: at the top dose activity change, negative = growth inhibition, usual class: inhibitors | DT40 Tdp1-/- hTDP1 cells, no CPT, ATP luminescence, 48 h | hit rate 15% among 420,000 | AID 686978, 2013; note: nearly all actives have a fitted effect of over 55% in size
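Seeded 400 DT40-hTDP1 cells/well (vehicle DMSO, no 20 nM CPT); pinned compounds; ≥48 hr at 37 °C; CellTiter-Glo luminescence as viability measure.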
VDR inhibitor = Inhibitors of the vitamin D receptor (VDR): qHTS; Vitamin D3 receptor (Homo sapiens), P11473; VDR-SRC2-3 peptide fluorescence polarization, 2 h; Potency, µM, for the others: max response, negative = inhibition, hits mostly inhibitors; hit rate 0.93% among 400,000
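Two reagent solutions held at 4 deg C in the dark were dispensed, compounds pinned at 23 nl, and the mixture incubated 2 h at room temperature. Read-out: fluorescence polarization of VDR–SRC2-3 peptide binding.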
PLK1 PBD inh = qHTS for Inhibitors of PLK1-PDB (polo-like kinase 1 - polo-box domain): Primary Screen; hit rate 2.8% among 360,000; AID 720504, 2013; Serine/threonine-protein kinase PLK1 (Homo sapiens), P53350; Potency, µM, for the others: max response, negative = inhibition, most hits filed as inhibitors; Plk1 PBD binding of FITC phosphopeptide, fluorescence polarization; note: series mostly up to about 57 µM; nearly all actives have a fitted effect of over 65% in size
TDP1 inh = qHTS Assay for Inhibitors of Tyrosyl-DNA Phosphodiesterase (TDP1); Tyrosyl-DNA phosphodiesterase 1 (Homo sapiens), Q9NUW8; Potency, µM (doses to about 130 µM), for the others: at the top dose activity change, negative = inhibition, usual class: inhibitors; recombinant TDP1, AlphaScreen DNA substrate cleavage; AID 485290, 2010; hit rate 0.28% among 350,000; note: nearly all actives have a fitted effect of over 40% in size
Target sequence (Q9NUW8 whole entry, looked up): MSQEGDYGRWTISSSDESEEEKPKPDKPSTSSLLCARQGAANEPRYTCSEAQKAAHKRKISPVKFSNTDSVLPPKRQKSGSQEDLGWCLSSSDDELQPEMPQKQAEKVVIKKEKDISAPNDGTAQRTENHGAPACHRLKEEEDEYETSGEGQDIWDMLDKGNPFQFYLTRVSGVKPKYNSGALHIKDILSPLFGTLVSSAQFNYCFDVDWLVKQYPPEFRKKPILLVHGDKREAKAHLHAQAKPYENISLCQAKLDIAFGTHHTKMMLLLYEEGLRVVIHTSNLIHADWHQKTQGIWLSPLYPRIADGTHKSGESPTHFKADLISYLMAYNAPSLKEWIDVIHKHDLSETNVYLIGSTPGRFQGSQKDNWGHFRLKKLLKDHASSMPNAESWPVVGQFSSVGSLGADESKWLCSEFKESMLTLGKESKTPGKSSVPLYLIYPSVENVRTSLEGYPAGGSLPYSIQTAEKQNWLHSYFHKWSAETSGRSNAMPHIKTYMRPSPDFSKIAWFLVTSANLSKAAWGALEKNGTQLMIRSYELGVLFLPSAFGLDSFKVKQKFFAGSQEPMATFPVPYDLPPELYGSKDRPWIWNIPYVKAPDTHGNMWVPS
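Recombinant human Tdp1 (E. coli-expressed, 1 nM final) preincubated with compounds 15 min at room temperature, then 5'-biotin/3'-phosphotyrosine-FITC DNA substrate (15 nM final) added for 5 min. AlphaScreen beads (10 ug/ml final) added 10 min; cleavage lowers signal.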
KAT2A inh = qHTS Assay for Inhibitors of GCN5L2. Histone acetyltransferase KAT2A (Homo sapiens), Q92830. GCN5L2 HAT assay, ThioGlo1 CoA-SH fluorescence. Potency, µM (highest dose often 58.9 µM), for the others: top-dose activity change, negative = inhibition, actives largely listed as inhibitors. hit rate 0.21% among 390,000. AID 504327, 2011
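GCN5L2 (20nM final) in 50mM HEPES, 0.1mM EDTA pH 7.5, 0.01% Tween-20 was preincubated 15 min at room temperature with compound, then given ThioGlo1 (50uM), H3(1-25) peptide (75uM) and acetyl-CoA (70uM); CoA-thiol fluorescence (Ex340/Em540) was read at 0 and 20 min.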
* = called active by the depositor. Sampled rows, rich in hits. Any-hit rate of the full collection: about 18%. Calls come from the whole dose curve; as a rule, active = well fitted curve in the direction sought with a large enough effect; inconclusive = small, poorly fitted or top-dose-only effect, or another doubt; inactive = no such curve, though single readings can be large; an effect the other way counts as inactive or inconclusive. % is set by controls: 0 for no effect and ±100 for the full control effect; potency is the fitted concentration of half-maximal effect.

Screening CN1C(=O)Cc2cc(S(=O)(=O)CCC(=O)N3CCN(c4ccccc4F)CC3)ccc21 returned TDP1 cell CPT inconclusive, TDP1 cell noCPT 3%, VDR inhibitor 4%, TDP1 inh 0% and KAT2A inh 15%.
For CCOc1ccc(NS(=O)(=O)c2ccc3[nH]c4c(c3c2)CCCCC4)cc1 the results were TDP1 cell CPT 23µM*, TDP1 cell noCPT 18µM*, VDR inhibitor 13%, TDP1 inh 6% and KAT2A inh 0%.
For O=C1NC(c2cccc(OCc3ccccc3)c2)Nc2ccccc21 (centres undefined) the results were TDP1 cell CPT 1.5µM*, TDP1 cell noCPT 1.2µM*, VDR inhibitor 0% and PLK1 PBD inh -5%.
CCOC(=O)C1=C(C)NC2=C(C(=O)CC(c3cccs3)C2)C1c1cccs1 (centres undefined) was read as TDP1 cell CPT inconclusive, TDP1 cell noCPT inconclusive, VDR inhibitor -3%, PLK1 PBD inh 1%, TDP1 inh 2% and KAT2A inh -6%.
For CN(C)CCCC1(O)c2ccccc2CCc2ccccc21 the results were TDP1 cell CPT -9%, TDP1 cell noCPT -29%, VDR inhibitor 18%, PLK1 PBD inh -6%, TDP1 inh 0% and KAT2A inh -3%.
`O=[N+]([O-])c1cc(C(F)(F)F)ccc1NCCc1ccccn1` gave TDP1 cell CPT -10%, TDP1 cell noCPT inconclusive, VDR inhibitor -12% and PLK1 PBD inh -11%.
`CCOC(=O)C1=C2c3ccc4ccccc4c3CC(C)(C)N2C(=O)C1=O` gave TDP1 cell CPT inconclusive, TDP1 cell noCPT inconclusive, VDR inhibitor -20%, PLK1 PBD inh -15%, TDP1 inh -5% and KAT2A inh -1%.
For CCN1CCN(c2ccc(NC(=O)c3ccc4c(c3)[nH]c(=O)n4Cc3ccc(OC)cc3)cc2)CC1 the results were TDP1 cell CPT 23µM*, TDP1 cell noCPT inconclusive, VDR inhibitor -3%, PLK1 PBD inh -7%, TDP1 inh 8% and KAT2A inh -1%.
`Cc1ccc(NC(=O)CCl)c(C)c1` gave TDP1 cell CPT inconclusive, TDP1 cell noCPT 26µM*, VDR inhibitor -8%, PLK1 PBD inh -8%, TDP1 inh 0% and KAT2A inh -1%.
Screening CC1(C)[C@H]2CC=C(CN3CCC(N4CCC(C(=O)N5CCCC5)CC4)CC3)[C@@H]1C2 returned TDP1 cell CPT inconclusive, TDP1 cell noCPT inconclusive, VDR inhibitor -7%, PLK1 PBD inh -21%, TDP1 inh 1% and KAT2A inh -3%.
Screening COc1ccc(-c2nc(C#N)c(N3CCC(C)CC3)o2)cc1 returned TDP1 cell CPT inconclusive, TDP1 cell noCPT 13µM*, VDR inhibitor 6%, PLK1 PBD inh -12% and KAT2A inh 0%.
`O=C(CCn1c2c(c3ccccc31)CCCC2)NNC(=O)c1ccccc1C(=O)O` gave TDP1 cell CPT -3%, TDP1 cell noCPT 1%, VDR inhibitor 4%, PLK1 PBD inh -13%, TDP1 inh 11% and KAT2A inh -15%.
Screening Cc1ccccc1OCC(=O)N(Cc1ccc(C(C)C)cc1)C1CCS(=O)(=O)C1 (centres undefined) returned TDP1 cell CPT inconclusive, TDP1 cell noCPT inconclusive, VDR inhibitor -11%, TDP1 inh -1% and KAT2A inh -16%.
Screening C[C@@H]1C=CC(=O)O[C@@H]1c1ccc(Cl)cc1 returned TDP1 cell CPT 7.3µM*, TDP1 cell noCPT 7.3µM*, VDR inhibitor -19%, PLK1 PBD inh -16% and KAT2A inh 3%.
COc1ccccc1NS(=O)(=O)c1cc(NC(=O)Nc2cccc(C)c2)ccc1N1CCCCC1 was read as TDP1 cell CPT 15µM*, TDP1 cell noCPT 9.2µM*, VDR inhibitor inconclusive, PLK1 PBD inh inconclusive, TDP1 inh 3% and KAT2A inh -8%.
